The record followed here is ChEMBL document CHEMBL1961873, “Compounds: GSK PKIS; Assays: Nanosyn kinase panel” (2012).

The target of the first assay is T1, Ephrin type-B receptor 3 (Homo sapiens) (UniProt P54753).
T1 sequence (whole entry): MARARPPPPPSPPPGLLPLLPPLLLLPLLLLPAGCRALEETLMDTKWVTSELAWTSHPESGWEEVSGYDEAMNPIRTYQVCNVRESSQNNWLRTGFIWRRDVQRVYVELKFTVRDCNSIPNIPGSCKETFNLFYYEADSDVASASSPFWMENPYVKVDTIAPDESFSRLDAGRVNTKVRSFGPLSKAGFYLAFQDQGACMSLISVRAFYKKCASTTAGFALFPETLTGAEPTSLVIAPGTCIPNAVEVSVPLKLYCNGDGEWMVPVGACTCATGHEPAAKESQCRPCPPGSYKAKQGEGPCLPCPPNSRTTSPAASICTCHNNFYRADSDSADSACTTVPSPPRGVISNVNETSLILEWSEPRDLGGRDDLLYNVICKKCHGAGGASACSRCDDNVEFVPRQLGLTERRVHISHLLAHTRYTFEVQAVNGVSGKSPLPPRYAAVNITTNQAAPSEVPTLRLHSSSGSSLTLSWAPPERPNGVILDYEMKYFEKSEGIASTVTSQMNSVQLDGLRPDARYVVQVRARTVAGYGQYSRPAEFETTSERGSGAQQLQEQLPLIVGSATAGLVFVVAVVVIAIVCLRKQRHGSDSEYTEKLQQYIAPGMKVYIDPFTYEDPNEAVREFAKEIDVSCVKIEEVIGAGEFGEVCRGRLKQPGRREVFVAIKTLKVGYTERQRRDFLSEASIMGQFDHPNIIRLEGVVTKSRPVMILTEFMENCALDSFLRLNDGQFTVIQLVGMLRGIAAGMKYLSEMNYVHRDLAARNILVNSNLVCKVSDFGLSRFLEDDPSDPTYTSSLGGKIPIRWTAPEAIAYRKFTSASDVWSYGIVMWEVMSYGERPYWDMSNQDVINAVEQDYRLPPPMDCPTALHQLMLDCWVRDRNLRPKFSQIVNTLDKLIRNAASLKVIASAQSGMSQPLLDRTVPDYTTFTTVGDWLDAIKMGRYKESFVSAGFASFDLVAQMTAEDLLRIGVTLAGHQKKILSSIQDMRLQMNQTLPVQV
The note with it: at 0.1 µM.
With `CN(C)C(=O)O[C@H]1CN[C@H](C#Cc2cc3ncnc(Nc4ccc(OCc5cccc(F)c5)c(Cl)c4)c3s2)C1`, the inhibition (usually the drop in the measured response relative to a control, in per cent) is 4.55%.
Still for that read-out and setting: the figure for `CCS(=O)(=O)c1ccc(OC)c(Nc2ncc(-c3cccc(OC)c3)o2)c1` is 3.22%; for `COc1cc2ncn(-c3cc(OCc4ccccc4S(C)(=O)=O)c(C#N)s3)c2cc1OC` it is 5.99%.
`[O-][S+]1CCN(Cc2ccc(-c3ccc4ncnc(Nc5ccc(OCc6ccccc6)c(Cl)c5)c4c3)o2)CC1`: the inhibition turned out to be 0.63%.
For `OCc1ccc(-c2nc(-c3ccccn3)c(-c3ccc4c(c3)OCO4)[nH]2)cc1`, the inhibition is 5.72%.
The same measure, in the same setting: the figure for `COc1cc(/C=N/Nc2ncnc3c2cnn3C(C)C)ccc1O` is 2.7%; for `Nc1nccc(-c2c(-c3ccc(F)cc3)nn3cc(C(F)(F)F)ccc23)n1` it is -0.56%.
The same measure, in the same setting: the figure for `CN(C)CCCn1c(-c2nonc2N)nc2cnccc21` is 5.3%.
Take `COc1cc(Nc2nccc(-c3cnn4ncccc34)n2)cc(OC)c1`: the inhibition was 3.58%.
Same read-out and setting: with `NS(=O)(=O)c1cccc(-c2cc3ccncc3cc2OCc2ccccc2)c1` the figure was 6.23%.
The same measure, in the same setting: with `CN1CCN(C(=O)c2ccc(NC(=O)Nc3ccc(N(C)c4ccnc(Nc5ccc(CS(C)(=O)=O)cc5)n4)cc3)cc2)CC1` the figure was 2.73%; with `Cc1ccc2c(c1)/C(=N/Nc1ccc(S(N)(=O)=O)cc1)C(=O)N2`, 2.46%; with `Cc1ccc(NC(=O)CC2CC2)cc1-c1ccc(C(=O)NCC2CC2)cc1`, 4.23%.
Same read-out and setting: the figure for `CN(c1ccc(NC(=O)Nc2ccc(OC(F)(F)F)cc2)cc1)c1ccnc(Nc2cccc(S(N)(=O)=O)c2)n1` is 3.87%; for `C[C@@H](Oc1cc(-n2cnc3ccc(OC[C@@H](O)CO)cc32)sc1C(N)=O)c1ccccc1Cl` it is -1.05%.
For `Cc1ccc(C(=O)NC2CC2)cc1-c1ccc2[nH]ncc2c1`, the inhibition was -8.95%.
Same read-out and setting: with `COc1ccc(-c2nn3ncccc3c2-c2ccnc(Nc3cccc(C(F)(F)F)c3)n2)cc1` the figure was 3.95%; with `CN(C)C(=O)O[C@@H]1CN[C@@H](C#Cc2cc3ncnc(Nc4ccc(OCc5cccc(F)c5)c(Cl)c4)c3s2)C1`, 2.5%.
The same measure, in the same setting: with `CC(C)c1ccc2c(c1)NC(=O)/C2=N/Nc1ccc(S(N)(=O)=O)cc1` the figure was 0.49%.
The same measure, in the same setting: with `NS(=O)(=O)c1ccc(NC=C2C(=O)Nc3ccc4ncsc4c32)cc1` the figure was 5.96%; with `C[C@@H](Oc1cc(-n2cnc3ccc(OCC4CCN(C)CC4)cc32)sc1C(N)=O)c1ccccc1C(F)(F)F`, -3.13%; with `CN(C)c1cc2c(Nc3ccc4c(cnn4Cc4ccccc4)c3)ncnc2cn1`, 4.69%.
With `Cc1ccc(Nc2ccnc(Nc3cccc(C(N)=O)c3)n2)cc1O`, the inhibition was determined as 0.29%.
The same measure, in the same setting: with `CCS(=O)(=O)c1ccc(OC)c(Nc2nccc(N(C)c3ccc4c(C)n[nH]c4c3)n2)c1` the figure was 2.23%; with `COC(=O)Nc1nc2cc(Oc3ccc(NC(=O)Nc4cccc(Br)c4)cc3)ccc2[nH]1`, 5.42%.
On the same count and under the same terms, with `CC(C)c1ccc(Nc2nccc(-c3cnn4ncccc34)n2)cc1` the figure was 6.52%; with `NS(=O)(=O)c1ccc(N/N=C2\C(=O)Nc3ccc(Cl)cc32)cc1`, 3.51%.
On the same count and under the same terms, the figure for `COc1cccc(-n2ncc3c(N/N=C/c4ccc(C)cc4)ncnc32)c1` is 2.7%; for `CCn1c(-c2nonc2N)nc2ccc(F)cc21` it is 6.48%; for `COc1cc2ncnc(Nc3ccc4c(cnn4Cc4ccccc4)c3)c2cc1OC` it is 2.93%.
As for `Nc1nccc(C#Cc2cncnc2Nc2ccc(OCc3cccc(F)c3)c(Cl)c2)n1`, the inhibition was found to be 5.26%.
The same measure, in the same setting: the figure for `Cc1cc(-c2ccccn2)cc(C)c1/C=C/c1cncc(-c2nn[nH]n2)c1` is 2.22%; for `CS(=O)(=O)Nc1cccc(-c2ccc3c(NC(=O)C4CC4)n[nH]c3c2)c1` it is 4.48%; for `O=C1Nc2ccc(-c3cccnc3)cc2C1=Cc1cc(Br)c(O)c(Br)c1` it is 4.6%.

Another assay addresses T1, Ephrin type-B receptor 3 (Homo sapiens). The following applies: at 1 µM.
Take `CN(C)C(=O)O[C@H]1CN[C@H](C#Cc2cc3ncnc(Nc4ccc(OCc5cccc(F)c5)c(Cl)c4)c3s2)C1`: the inhibition was determined as 5.69%.
Same read-out and setting: the figure for `CCS(=O)(=O)c1ccc(OC)c(Nc2ncc(-c3cccc(OC)c3)o2)c1` is 2.36%; for `COc1cc2ncn(-c3cc(OCc4ccccc4S(C)(=O)=O)c(C#N)s3)c2cc1OC` it is 4.4%; for `[O-][S+]1CCN(Cc2ccc(-c3ccc4ncnc(Nc5ccc(OCc6ccccc6)c(Cl)c5)c4c3)o2)CC1` it is 1.88%.
The same measure, in the same setting: with `OCc1ccc(-c2nc(-c3ccccn3)c(-c3ccc4c(c3)OCO4)[nH]2)cc1` the figure was 3.87%; with `COc1cc(/C=N/Nc2ncnc3c2cnn3C(C)C)ccc1O`, 4.2%.
On the same count and under the same terms, with `Nc1nccc(-c2c(-c3ccc(F)cc3)nn3cc(C(F)(F)F)ccc23)n1` the figure was 3.25%.
For `CN(C)CCCn1c(-c2nonc2N)nc2cnccc21`, the inhibition came out at 2.05%.
Still for that read-out and setting: the figure for `COc1cc(Nc2nccc(-c3cnn4ncccc34)n2)cc(OC)c1` is -3.61%.
As for `NS(=O)(=O)c1cccc(-c2cc3ccncc3cc2OCc2ccccc2)c1`, the inhibition was 4.28%.
Still for that read-out and setting: the figure for `CN1CCN(C(=O)c2ccc(NC(=O)Nc3ccc(N(C)c4ccnc(Nc5ccc(CS(C)(=O)=O)cc5)n4)cc3)cc2)CC1` is 3.2%; for `Cc1ccc2c(c1)/C(=N/Nc1ccc(S(N)(=O)=O)cc1)C(=O)N2` it is -0.26%; for `Cc1ccc(NC(=O)CC2CC2)cc1-c1ccc(C(=O)NCC2CC2)cc1` it is 3.77%.
Same read-out and setting: the figure for `CN(c1ccc(NC(=O)Nc2ccc(OC(F)(F)F)cc2)cc1)c1ccnc(Nc2cccc(S(N)(=O)=O)c2)n1` is 8.25%.
Still for that read-out and setting: with `C[C@@H](Oc1cc(-n2cnc3ccc(OC[C@@H](O)CO)cc32)sc1C(N)=O)c1ccccc1Cl` the figure was -0.83%.
With `Cc1ccc(C(=O)NC2CC2)cc1-c1ccc2[nH]ncc2c1`, the inhibition is -5.96%.
On the same count and under the same terms, with `COc1ccc(-c2nn3ncccc3c2-c2ccnc(Nc3cccc(C(F)(F)F)c3)n2)cc1` the figure was 4.5%; with `CN(C)C(=O)O[C@@H]1CN[C@@H](C#Cc2cc3ncnc(Nc4ccc(OCc5cccc(F)c5)c(Cl)c4)c3s2)C1`, -1.81%; with `CC(C)c1ccc2c(c1)NC(=O)/C2=N/Nc1ccc(S(N)(=O)=O)cc1`, 1.76%.
Same read-out and setting: with `NS(=O)(=O)c1ccc(NC=C2C(=O)Nc3ccc4ncsc4c32)cc1` the figure was 2.98%.
Take `C[C@@H](Oc1cc(-n2cnc3ccc(OCC4CCN(C)CC4)cc32)sc1C(N)=O)c1ccccc1C(F)(F)F`: the inhibition was -1.08%.
On to `CN(C)c1cc2c(Nc3ccc4c(cnn4Cc4ccccc4)c3)ncnc2cn1`, for which the inhibition was 1.55%.
On the same count and under the same terms, with `Cc1ccc(Nc2ccnc(Nc3cccc(C(N)=O)c3)n2)cc1O` the figure was -0.39%; with `CCS(=O)(=O)c1ccc(OC)c(Nc2nccc(N(C)c3ccc4c(C)n[nH]c4c3)n2)c1`, 6.04%; with `COC(=O)Nc1nc2cc(Oc3ccc(NC(=O)Nc4cccc(Br)c4)cc3)ccc2[nH]1`, 7.66%.
Same read-out and setting: with `CC(C)c1ccc(Nc2nccc(-c3cnn4ncccc34)n2)cc1` the figure was 2.55%; with `NS(=O)(=O)c1ccc(N/N=C2\C(=O)Nc3ccc(Cl)cc32)cc1`, 2.43%.
Same read-out and setting: with `COc1cccc(-n2ncc3c(N/N=C/c4ccc(C)cc4)ncnc32)c1` the figure was 4.17%; with `CCn1c(-c2nonc2N)nc2ccc(F)cc21`, 4.6%; with `COc1cc2ncnc(Nc3ccc4c(cnn4Cc4ccccc4)c3)c2cc1OC`, 4.39%.
For the compound `Nc1nccc(C#Cc2cncnc2Nc2ccc(OCc3cccc(F)c3)c(Cl)c2)n1`, the inhibition came out at 4.02%.
In the case of `Cc1cc(-c2ccccn2)cc(C)c1/C=C/c1cncc(-c2nn[nH]n2)c1`, the inhibition was determined as 4.35%.
Still for that read-out and setting: with `CS(=O)(=O)Nc1cccc(-c2ccc3c(NC(=O)C4CC4)n[nH]c3c2)c1` the figure was -3.94%.
Still for that read-out and setting: with `O=C1Nc2ccc(-c3cccnc3)cc2C1=Cc1cc(Br)c(O)c(Br)c1` the figure was 2.28%.
